The values below come from PubChem BioAssay AID587 (National Center for Advancing Translational Sciences (NCATS), 2007).

The structures appear in SMILES notation. Hit rate of the full screen: of about 59,000 compounds, about 35 (0.06%) were called active. About 19% were inconclusive and are not listed. Cut-off read from the data, not from the text of the source: active = max dye-equivalent concentration above about 10 nM; inconclusive = between about 1.1 nM and that limit; inactive = weaker than that. The entries come from a sample that favours actives as a whole.

The assay can be described thus: qHTS Assay for Spectroscopic Profiling in Texas Red Spectral Region. The following applies: Compound fluorescence, Texas Red channel, 547/618 nm; stronger effect = higher value. From the text: NIH Molecular Libraries Screening Centers Network [MLSCN] NIH Chemical Genomics Center [NCGC] […] Occasionally, the artifactual effect may originate from the compound#s own spectral or other biophysical properties which generally tend to track its assay concentration. Pre-screening/profiling the library with respect to the compounds# spectral properties should help one exclude false positives early on. While the most informative fluorescent profiling data set is obtained by performing a full excitation and emission scan of each well by using a monochromator-based plate reader, such an approach is practical only on a very limited scale as scanning each well requires long time. An alternative approach, applied here, is to perform plate reader scans using selected excitation and emission wavelength pairs to generate a multidimensional relational database that correlates compound concentration and the respective relative fluorescence intensity at a given wavelength set. A standard curve of Texas Red (TR) present on each plate as six-point concentration series, was used to compute a normalized fluorescence response, termed dye-equivalent concentration, for each compound at each concentration.
NCGC Assay Protocol Summary: Buffer: 100 mM Tris buffer, pH 8.0 Dye standard plate: The wells in columns 1 through 4 of a Kalypsys polypropylene 1536-well compound plate were filled with standard solutions of fluorophore corresponding to the spectral region of interest. Solutions of TR were placed in the following wells: U1, V1: 3 mM, U2, V2: 300 uM, U3, V3: 30 uM, U4, V4: zero (DMSO), W1, X1: 3 uM, W2, X2: 900 nM, W3, X3: 300 nM, W4, X4: zero (DMSO). Assay Steps: Six uL of buffer were dispensed to 1536-well Greiner black plates. Compounds and dye standards (23 nL) were transferred via Kalypsys PinTool. The plates were incubated for 15 min at room temperature, and then read on ViewLux (Perkin-Elmer) High-throughput CCD imager using 547 nm and 618 nm excitation and emission filter set. Keywords: NIH Roadmap, MLSCN, MLI, MLSMR, qHTS, NCGC, Texas Red, Fluorescent Profiling.
(In general: qHTS replaces the single test concentration by a dilution series.)
Consider `Oc1ccc2ccccc2c1C=NCc1c(O)ccc2ccccc12`, for which the max dye-equivalent concentration result was “inactive”.
In the case of `CCCS(=O)(=O)C(=C1Nc2ccccc2N1)S(=O)(=O)CCC` it was “inactive”.
In the case of `COCCNC(=S)c1ccc(OC)cc1` it was “inactive”; in that of `O=S(=O)(c1ccccc1)N1CCC2(CC1)CN(Cc1nccs1)C2`, “inactive”.
Consider `CC(C)(C)n1nc2c(c1NC(=O)c1ccc(S(=O)(=O)N3CCCC3)cc1)CS(=O)C2` (centres undefined), for which the max dye-equivalent concentration result was “inactive”.
For the compound `CCOc1ccc(C2C(C(=O)O)c3ccccc3C(=O)N2CCN2CCOCC2)cc1` (centres undefined), the max dye-equivalent concentration result was “inactive”.
Next, `N#Cc1ccccc1-c1ccc2ncnc(NCc3cccnc3)c2c1`: “inactive”; `Cc1c(S(=O)(=O)O)ccc(N=Nc2c(O)c(C(=O)O)cc3ccccc23)c1Cl`: “inactive”; `Fc1cnc(N2CCOCC2)nc1NCc1ccccc1`: “inactive”.
Consider `Cc1cccc2cc(CN(Cc3nnnn3Cc3ccccc3)C3CCCC3)c(=O)[nH]c12`, for which the max dye-equivalent concentration entry is “inactive”.
In the case of `COCCn1c(=O)c(-c2cccc(F)c2)nc2cncnc21` it was “inactive”; in that of `COc1ccc(N2CCN(C(=O)CSc3nnc4ncccn34)CC2)cc1`, “inactive”; in that of `Cc1oc(-c2cccc(Cl)c2)[n+]([O-])c1C`, “inactive”.
Regarding `Cc1cc(C)c(C#N)c(SCc2ccccc2C(=O)O)n1`, the max dye-equivalent concentration entry is “inactive”.
Next, `COc1ccc(-n2c(SCC(=O)NCc3cccs3)nnc2-c2ccoc2C)cc1`: “inactive”; `O=C(Cn1ccc(=O)[nH]c1=O)Nc1ccc(C(=O)O)c(O)c1`: “inactive”.
Next, `COc1ccc(CCn2c(-c3ccco3)nc3nc4ccccc4nc32)cc1OC`: “inactive”.
For `CC(C)c1nc(N2CCOCC2)c(C#N)c2c1COC(C)(C)C2`, the max dye-equivalent concentration result was “inactive”.
As to `CC(C)(C)c1csc(NC2=NS(=O)(=O)c3ccccc32)n1`, the max dye-equivalent concentration result was “inactive”.
In the case of `COCCNC(=O)C(c1ccc(C)o1)N(Cc1cccs1)C(=O)c1snc(C(N)=O)c1N` (centres undefined) it was “inactive”.
In the case of `Cc1nn2c3ccccc3nc2n(C)c1=O` it was “inactive”; in that of `CC(NCCO)C(=O)C12CC3CC(CC(C3)C1)C2` (centres undefined), “inactive”; in that of `COCCn1c(=O)c(CCc2ccccc2)nc2cncnc21`, “inactive”.
As for `O=C(Cn1nnc(-c2ccccc2)n1)NCc1ccccc1`, the max dye-equivalent concentration entry was “inactive”.
In the case of `CCNc1ncc2ncc(=O)n(CCc3ccccc3)c2n1` it was “inactive”.
Next, `CCOc1ccc(CCNC(=O)C2CCN(c3ccc(N4CCOCC4)nn3)CC2)cc1OCC`: “inactive”.
In the case of `O=C(O)COc1c(Cl)cc(Cl)c2cccnc12` it was “inactive”.
`CCOC(=O)CCc1c(C)c(C#N)c2[nH]c3ccccc3n2c1=O`: the max dye-equivalent concentration entry was “inactive”.
In the case of `O=C(O)[C@@H](S)[C@H](S)C(=O)O` it was “inactive”; in that of `Cn1c(=O)c(-c2ccccc2)nc2cnc(N3CCNCC3)nc21`, “inactive”; in that of `COCCn1c(=O)c(-c2ccccc2)nc2cnc(N3CCOCC3)nc21`, “inactive”.
For the compound `COCCn1c(=O)c(-c2cccs2)nc2cncnc21`, the max dye-equivalent concentration result was “inactive”.
In the case of `CC(C)OC(=O)C(C#N)c1nc2ccccc2nc1N1CCN(Cc2ccc3c(c2)OCO3)CC1` (centres undefined) it was “inactive”.
In the case of `Cc1cc(NC(=O)Cn2nc(C(F)(F)F)c3c2CCCC3)no1` it was “inactive”.
Next, `COc1ccc(-c2ccnc(SCC(=O)N3CCOCC3)n2)cc1`: “inactive”; `Cc1nc2cnc(N3CCN(C)CC3)nc2n(CCC#N)c1=O`: “inactive”; `CO[C@@H]1/C=C\O[C@]2(C)Oc3c(C)c(O)c4c(O)c(c(CN(C)C)c(O)c4c3C2=O)NC(=O)/C(C)=C\C=C[C@@H](C)[C@@H](O)[C@H](C)[C@@H](O)[C@H](C)[C@H](OC(C)=O)[C@@H]1C`: “inactive”.
As to `O=C(O)CS(=O)c1ccc2c3c(cccc13)C(=O)c1ccccc1-2` (centres undefined), the max dye-equivalent concentration entry was “inactive”.
In the case of `COCCn1c(=O)c(-c2cc(F)cc(F)c2)nc2cnc(N3CCNCC3)nc21` it was “inactive”.
Next, `O=C(c1cnccn1)N1CCC[C@@]2(CCN(Cc3ccncc3)C2)C1`: “inactive”; `Cn1c(=O)c(CCc2ccccc2)nc2cnc(Nc3ccccc3)nc21`: “inactive”; `O=C(CN(c1ccc2c(c1)OCCO2)S(=O)(=O)c1ccccc1)Nc1ccc2c(c1)OCO2`: “inactive”.
As to `CCOCCN(C=O)c1cccc(OC)c1`, the max dye-equivalent concentration entry was “inactive”.
In the case of `CCOc1ccccc1/C=c1\sc2nc(-c3ccco3)nn2c1=O` it was “inactive”; in that of `CCOC(=O)C1CCCCN1Cc1ccc(OC)c(OC)c1OC` (centres undefined), “inactive”.
In the case of `COC(=O)CN(c1nc(C)c(Cl)c(OC)n1)S(=O)(=O)c1ccc(C)cc1` it was “inactive”; in that of `COc1ccc2[nH]c(=O)c(CN(CC3CCCO3)C(=O)Nc3ccccc3)cc2c1` (centres undefined), “inactive”.
As to `CN(c1ccccc1)c1ccc(/C=c2\s/c(=C(/C#N)C(=O)C(C)(C)C)n(Cc3ccco3)c2=O)cc1`, the max dye-equivalent concentration was 54 nM (active).
In the case of `O=C1CSC(c2cccc(F)c2)N1c1ccccc1F` (centres undefined) it was “inactive”; in that of `COc1ccc2oc(=O)c(C(=O)N3CCN(c4ccccc4F)CC3)cc2c1`, “inactive”; in that of `CN(C)c1ccc(-c2nc(NCCN3CCOCC3)c3ccccc3n2)cc1`, “inactive”.
Consider `Cc1nc(NCCN)c(C#N)c2c1COC(C)(C)C2`, for which the max dye-equivalent concentration entry was “inactive”.
In the case of `COc1ccc(-c2nc3cnc(OC)nc3n(Cc3ccc(F)cc3)c2=O)cc1` it was “inactive”.
In the case of `COc1ccc(C(=O)n2nc(-c3ccc(C)cc3)nc2N)cc1OC`, the max dye-equivalent concentration result was “inactive”.
In the case of `CCCCCC(=O)Nc1ccc2oc(-c3ccncc3)nc2c1` it was “inactive”.
Next, `CCNc1ncc2nc(CCc3ccccc3)c(=O)n(-c3ccc(OC)cc3)c2n1`: “inactive”; `CC1(C)S[C@@H]2[C@@H](NC(=O)[C@@H](N)c3ccccc3)C(=O)N2[C@H]1C(=O)O`: “inactive”; `CCNc1ncc2ncc(=O)n(Cc3cccc(OC)c3)c2n1`: “inactive”.
Next, `CCOC(=O)c1[nH]c2ccc(C)cc2c1N=C(C)N(C)C`: “inactive”.
For the compound `COc1ccc(C(=O)N(CCN2CCOCC2)CC(=O)NC2CCCC2)cc1OC`, the max dye-equivalent concentration result was “inactive”.
In the case of `CS(=O)(=O)NCc1ccc(C(=O)NCc2ccccc2)cc1`, the max dye-equivalent concentration entry was “inactive”.
In the case of `C[N+]1(CCNC(=O)/C=N/O)CCCCC1` it was “inactive”; in that of `C=C(C)CSc1nc(N)c2c3c(sc2n1)CCC3`, “inactive”.
In the case of `O=C(NCC1CCCO1)C(C(=O)c1ccccc1)n1cc(Cl)ccc1=O` (centres undefined) it was “inactive”.
